“And” between values parts separate entries of the source, which are not always exact repeats. Equal entries are not always repeated. About 79,000 compounds went through this panel and 15% of them were active in at least one assay; those are over-represented in the sample as a whole. No stated cut-off is given here; in the data, active means growth inhibition above about 70%; inactive means the rest.
Key:
[1] = NCI Yeast Anticancer Drug Screen. Data for the rad50 strain (AID 155);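 further: 0% = growth of vehicle-only cultures of the same strain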; conditions: S. cerevisiae rad50 strain growth inhibition, active compounds read high; at 50.0 µM unless noted
Outline: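 Compounds were tested on a yeast strain with an engineered DNA damage repair alteration; the reported value is growth inhibition normalised to vehicle treatment.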

[2] = NCI Yeast Anticancer Drug Screen. Data for the mec2-1 strain (AID 157); conditions: S. cerevisiae mec2-1 strain, active compounds read high; at 50.0 µM unless noted
Outline: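 Cells of the genetically defined mec2-1 yeast strain are incubated with test compound. Inhibition of growth is calculated against vehicle-treated controls.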

[3] = NCI Yeast Anticancer Drug Screen. Data for the sgs1 mgt1 strain (AID 161);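 further: 0% = growth of cultures given vehicle only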; conditions: S. cerevisiae sgs1 mgt1 strain, active compounds read high; at 50.0 µM unless noted
Outline: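 Genetically altered yeast, compound exposure, growth inhibition relative to vehicle.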

[4] = NCI Yeast Anticancer Drug Screen. Data for the cln2 rad14 strain (AID 165);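 further: 0% = growth equal to vehicle treated cultures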; conditions: S. cerevisiae cln2 rad14 strain, active compounds read high; at 50.0 µM unless noted
Outline: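 The screen exposed genetically defined yeast (cln2 rad14) to test compounds and scored growth inhibition relative to vehicle-treated controls.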

[5] = NCI Yeast Anticancer Drug Screen. Data for the bub3 strain (AID 167); conditions: S. cerevisiae bub3 mutant strain, active compounds read high; at 50.0 µM unless noted
Outline: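 Growth of a checkpoint-deficient yeast mutant is measured after compound exposure. Values represent inhibition relative to vehicle.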

[6] = NCI Yeast Anticancer Drug Screen. Data for the mlh1 rad18 strain (AID 175); conditions: S. cerevisiae mlh1 rad18 strain growth inhibition, active compounds read high; at 50.0 µM unless noted
Outline: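 Compound-treated yeast growth, normalised to vehicle controls. Strain bears defined DNA repair mutations.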

Measured: growth inhibition

CC1(C)CC(O)CC(C)(C)N1
inactive: [1] 2.9% | [2] -8.7% | [3] -1.6% | [4] -2.6% | [5] -1% | [6] 1.9%

COc1cc(C=O)c(Cl)cc1OC(C)=O
inactive: [1] 32.9% | [2] 21.9% | [3] 36.4% | [4] 32.8% | [5] -10.1% | [6] 27.9%

[N-]=[N+]=Nc1cccc(-c2n[nH]c(Cl)cc2=O)c1
inactive: [1] -19.9% | [2] -11.6% | [3] -38.6% | [4] 3.1% | [5] -10.9% | [6] -34%

CC#CC#C/C(=C/C=CC(=O)OC)SC
inactive: [1] 1.95% | [2] -18.9% | [3] 13.7% | [4] 12.3% | [5] 6.6% | [6] -38.2%

CCOC(=O)COc1ccc(OC)c2c1C(=O)CCC2
inactive: [1] 21.1% | [2] 16.7% | [3] 6.15% | [4] 29.2% | [5] 10% | [6] 15%

C/C(=N/O)c1ccncc1
inactive: [1] 1.15% | [2] -3% | [3] 1.65% | [4] 11.2% | [5] 16.1% | [6] -6.9%

COc1ccc2oc(=N)c(C(=O)Nc3ccccc3)cc2c1
inactive: [1] 24.2% | [2] 20.1% | [3] -10.5% | [4] 4.9% | [5] -4.85% | [6] -38.4%

O=C(O)CCCCCCCC(=O)O
inactive: [1] 15.4% | [2] -0.45% | [3] 16.9% | [4] -3.05% | [5] 5.5% | [6] 27.2%

Cc1ccc(N2C(=O)CC(NC3CCCCC3)C2=O)cc1 (stereo not drawn)
inactive: [1] -6.2% | [2] -3% | [3] -9.65% | [4] -2.2% | [5] -5.6% | [6] -2.7%

O=C(Nc1nccs1)c1ccccc1F
inactive: [1] 3.8% | [2] -0.9% | [3] -12.2% | [4] -53.3% | [5] -8.45% | [6] -3.15%

CCCCC(C(=O)CCC(=O)Nc1ccc(Cl)c(Cl)c1)C(=O)C(C)C (stereo not drawn)
inactive: [1] -7% | [2] -18.8% | [3] 19.1% | [4] -0.3% | [5] 8.4% | [6] -2.4%

COC(=O)C1=Nc2c(C)nn(-c3ccccc3)c2N=C(c2ccc([N+](=O)[O-])cc2)C1
inactive: [1] -18.4% | [2] 0.6% | [3] -0.55% | [4] -67.1% | [5] -34% | [6] 10.3%

CNC(=O)Nc1cccc(C(=O)O)c1
inactive: [1] -0.3% | [2] -16.8% | [3] -11.1% | [4] -50.9% | [5] 4.35% | [6] 4.35%

COC(=O)C1CCOC(C)N1C(=O)OC(C)(C)C (stereo not drawn)
inactive: [1] 2.9% | [2] 0.75% | [3] 6.4% | [4] 11% | [5] 13.2% | [6] -34.5%

C[C@]12CCC(=O)C=C1CC[C@@H]1[C@@H]2C(=O)C[C@]2(C)/C(=C\C(=O)O)CC[C@@H]12
inactive: [1] -1% | [2] -19.1% | [3] 5.7% | [4] -48.1% | [5] -4.5% | [6] 2.55%

CCCC(c1ccc(N(C)C)cc1)c1ccc(N(C)C)cc1
inactive: [1] -5% | [2] -22% | [3] -2.75% | [4] 16.6% | [5] 29.3% | [6] -30%

CC1CC(Nc2ccc(Br)cc2)N(C(=O)c2ccc(Br)cc2)O1 (stereo not drawn)
inactive: [1] -25.9% | [2] -1.2% | [3] 25.5% | [4] 5.65% | [5] -35% | [6] -2.8%

CC1CCC2(OC1)OC1CC3C4CC=C5CC(O)CCC5(C)C4CCC3(C)C1C2C (stereo not drawn)
inactive: [1] 21.8% and 13.3% | [2] 16.9% and -23.6% | [3] -1.5% and 3.2% | [4] -3.95% and 4% | [5] 1.35% and 14.8% | [6] 32.9% and 15.3%

COC(=O)c1c(C)ccc(C)c1Nc1cc(C)ccc1C
inactive: [1] -2.65% | [2] -18% | [3] -1.2% | [4] 9.55% | [5] 5.65% | [6] -15.7%

CC(=O)OC1CCC2(C)C(C1)C(=O)OC1C2CCC2(C)C(C(C)CCCC(C)C)CCC12 (stereo not drawn)
inactive: [1] 27.4% | [2] 3.55% | [3] 2.75% | [4] -12.7% | [5] -3.85% | [6] 23.4%

O=C(NCN1CCOCC1)NC(=O)NCN1CCOCC1
inactive: [1] -10.6% | [2] 7.4% | [3] -7.6% | [4] -3.9% | [5] 12.2% | [6] -3.95%

NC(=O)C(c1ccccc1)C1(O)CCCCC1 (stereo not drawn)
inactive: [1] 7.7% | [2] 5.7% | [3] 9.7% | [4] 6.95% | [5] 3.2% | [6] 11.4%

ClN(Cl)c1nc(-c2ccccc2)nc(N(Cl)Cl)n1
inactive: [1] 18.1% | [2] 29.6% | [3] 34.9% | [4] -38.1% | [5] 32.5% | [6] 31.5%

O=C(O)Nc1ccc(I)cc1
inactive: [1] -9.2% | [2] -10.2% | [3] 1.15% | [4] -25.9% | [5] -4.1% | [6] -12.4%

N#Cc1ccc(Nc2cnc3cc(N)ccc3n2)cc1
inactive: [1] 38.6% | [2] -10.2% | [3] 13.6% | [4] 18% | [5] 12.8% | [6] 34.6%

Cc1cccc(C(C)C)c1N1C(=O)C(=O)C(c2nc3ccccc3o2)C(=O)C1=O
inactive: [1] -5.85% | [2] 2.15% | [3] 16.1% | [4] 39.1% | [5] 16.5% | [6] 31.2%

NC(=O)C(=CN1C(=O)CC(=O)NC1=S)C(N)=O
inactive: [1] -29.8% | [2] -34% | [3] -11.6% | [4] -13.8% | [5] -26.6% | [6] 13.5%

Cc1ccc(OCC(=O)N2N=C(c3ccccc3)CC2(O)c2ccccc2)cc1 (stereo not drawn)
inactive: [1] -7.6% | [2] -41.9% | [3] -30.6% | [4] -15.6% | [5] 0% | [6] -24.2%

CC(=O)COC(=O)c1ccccc1
inactive: [1] 32.1% | [2] 3.5% | [3] 28.7% | [4] 0% | [5] 10.2% | [6] 26.2%

CSC(=S)N/N=C(\C)c1cccs1
inactive: [1] 7.05% | [2] 1.85% | [3] 4.75% | [4] -50.9% | [5] -47.5% | [6] 10.8%

CCOC(=O)C1=C(c2ccccc2)OC(N)=C(C#N)C1c1ccccc1Cl (stereo not drawn)
inactive: [1] 28.4% | [2] 18.7% | [3] 24.6% | [4] -21.4% | [5] 39.9% | [6] 51.5%

Nc1nc(=O)[nH]c(=O)[nH]1
inactive: [1] -5% | [2] -0.4% | [3] -7.05% | [4] -28.9% | [5] -14.6% | [6] 16.9%

CCCCOc1c(Cl)c(Cl)cc(Cl)c1Cl
inactive: [1] -10.1% | [2] -15.8% | [3] -3.5% | [4] 2.2% | [5] 2.05% | [6] -17.1%

COc1ccc(-c2cccc(C(=O)O)c2C(=O)O)cc1OC
inactive: [1] 6.1% | [2] 20.8% | [3] 0.4% | [4] -17.2% | [5] -7.4% | [6] -10.1%

CC(=C/c1ccccc1)/C=C1/NC(=S)NC1=O
inactive: [1] -25.6% | [2] -41.9% | [3] -16.4% | [4] -2.7% | [5] -23.4% | [6] -21.4%

O=C(/C(Cl)=N/O)c1ccc(O)c(O)c1
inactive: [1] 30.3% | [2] 14.8% | [3] 18.2% | [4] 24.6% | [5] 47.2% | [6] 19.9%

COc1ccc(C(=O)NNC(=O)c2cccc3ccccc23)cc1
inactive: [1] 21.8% | [2] -9.75% | [3] 9.7% | [4] 5.8% | [5] 16.6% | [6] -3.6%

O=C(Cn1c(=O)ccn(C2OC(CO)C(O)C2F)c1=O)c1ccc(F)cc1 (stereo not drawn)
inactive: [1] -2.5% | [2] 0.3% | [3] -30.9% | [4] -48.8% | [5] 0.6% | [6] 3.1%
